Compounds without any hit were thinned out: in the full panel of roughly 83,000, 20% have a hit.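 Method: cells in 96-well plates; compound added at one concentration; 48 h incubation; percent growth measured; values under 10 scored active.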 Unmarked numbers belong to inactive results. Active and inactive are the calls of the source.
Key:
Test in all cases: NCI-60 one-dose screen, 48 h (100 = growth as untreated, 0 = no growth, -100 = all killed)
Conditions in all cases: 10 µM unless noted
NCI-H23 lung = system: NCI-H23 lung
NCI-H226 lung = system: NCI-H226 lung
NCI-H322M lung = system: NCI-H322M lung
HOP-62 NSCLC = system: HOP-62 NSCLC
NCI-H460 lung = system: NCI-H460 lung
HOP-92 NSCLC = system: HOP-92 NSCLC
NCI-H522 lung = system: NCI-H522 lung
A549/ATCC NSCLC = system: A549/ATCC NSCLC
786-0 renal = system: 786-0 renal
COLO 205 colon = system: COLO 205 colon

Compound | growth (NCI-H23 lung) | growth (NCI-H226 lung) | growth (NCI-H322M lung) | growth (HOP-62 NSCLC) | growth (NCI-H460 lung) | growth (HOP-92 NSCLC) | growth (NCI-H522 lung) | growth (A549/ATCC NSCLC) | growth (786-0 renal) | growth (COLO 205 colon)
COc1ccc(CN2C(=O)/C(=C\c3cc(OC)c(OC)c(OC)c3)c3cc(OC)ccc32)cc1 | -44% (active) | -21.1% (active) | 8.29% (active) | 17.1% | -42.2% (active) | 37.6% | -70.1% (active) | 3.05% (active) | 9.78% (active) | -46.3% (active)
COc1ccc(C2Nc3ccccc3-n3cccc32)cc1 (stereo not given) | 80.4% | 96.7% | 97% | 104% | 102% | 74.2% | 95.7% | 104% | 111% | 126%
CS(=O)(=O)c1c(Nc2ccccc2)n[nH]c1N | 105% | 105% | 103% | 109% | 110% | 85% | 100% | 95.9% | 96.7% | 105%
CC1=CC(=O)CC(C)(C)[C@@]1(O)/C=C/[C@@H](C)O | 89.7% | 80.8% | 103% | 107% | 112% | 97% | 92.7% | 87.7% | 102% | 110%
CC1=C(NCCN2CCCC2)C(=O)c2c(OCc3cccc(Cl)c3)cccc2C1=O | 81.4% | 94.1% | 75.8% | 78.4% | 83.1% | 60.6% | 82.9% | 77.2% | 63.3% | 69.7%
CC/C=C\C[C@H](O)C/C=C1/C(=O)C=C[C@@H]1C/C=C\CCCC(=O)NC(C)C | 13.4% | -33.5% (active) | 39.9% | -16.8% (active) | -4.43% (active) | 65.3% | -35.5% (active) | 2.59% (active) | 0.451% (active) | -41.3% (active)
COc1ccc2nc3cc(Cl)ccc3c(NCCNCC(O)CO)c2c1 (stereo not given) | 23.6% | 43.1% | 20.6% | 31.5% | 0.301% (active) | 13.1% | 3.19% (active) | 14.6% | 29.3% | 0.893% (active)
Nc1cc(-c2nc3sccn3c2-c2ccnc(NCCCNS(=O)(=O)c3ccc(F)cc3)n2)ccc1F | 63.5% | 50.7% | 69.9% | 78.1% | 47.4% | 96.9% | 48% | 41.4% | 61.3% | 32.4%
CCCC(=O)Oc1ccc(/C(=C(/CC)Cc2ccccc2)c2ccc(OCCN3CCCC3)cc2)cc1 | 81.7% | 96% | 79.2% | 82.8% | 20.8% | 79.1% | 78.4% | 67.8% | 76.6% | -6.63% (active)
N=S(=O)(NC(=O)c1ccc(Cl)cc1Cl)c1ccc(Br)s1 (stereo not given) | 102% | 94.5% | 118% | 91% | 85.8% | 86.9% | 103% | 80.7% | 89.9% | 107%
COc1cc(C2CC(=O)Nc3c2cnn3Cc2ccco2)cc2c1OCCO2 (stereo not given) | 96.6% | 92.4% | 82.5% | 88.3% | 76.6% | 109% | 44.4% | 80.6% | 98% | 81.2%
Cn1cc(-c2ccc(-c3cn(C)c4ncccc34)[nH]2)c2cccnc21 | 70.7% | 88.8% | 86.1% | 66.5% | 97.8% | -4.05% (active) | -77.3% (active) | 84.2% | 99% | -23.6% (active)
COc1ccc(-c2cn3c(ccc4ccccc43)n2)cc1 | 97.5% | 88% | 87.3% | 80.6% | 97.7% | 92.1% | 87.5% | 107% | 111% | 112%
COc1cccc(NC(=O)c2sc3nc4c(cc3c2N)CN(Cc2ccccc2)CC4)c1 | 81.2% | 57.2% | 74% | 31.4% | 45.6% | 42.1% | 68% | 62.1% | 37.2% | 78.6%
CCCCCCCCCCCCCCCCNCCC[C@@H](C)[C@H]1CC[C@H]2[C@@H]3[C@H](OCCCN)C[C@@H]4C[C@H](OCCCN)CC[C@]4(C)[C@H]3C[C@H](OCCCN)[C@]12C | -39.7% (active) | -1.42% (active) | -76.8% (active) | -49.5% (active) | -45.5% (active) | -33.2% (active) | -43.6% (active) | -58% (active) | -43.1% (active) | -40.8% (active)
CC(C)C1=C[C@@]23CC[C@@H]4[C@](C)(CCC[C@@]4(C)C(=O)OCC#CCN4CCCC4)[C@H]2C[C@@H]1[C@H]1C(=O)OC(=O)[C@H]13 | 94.9% | 96.1% | 88.5% | 91.9% | 103% | 94.1% | 78.7% | 98.4% | 103% | 111%
O=C(Nc1nc(-c2ccccc2)cc(-c2ccc(Cl)cc2)n1)c1ccncc1 | 90.2% | 93.3% | 95.6% | 97.6% | 98.7% | 89.5% | 86.8% | 90.5% | 92.8% | 103%
CC1=N/C(=C\c2cccc(Br)c2)C(=O)O1 | 106% | 106% | 106% | 92.8% | 106% | 107% | 87.7% | 89.3% | 102% | 106%
COc1cc(-c2c3c(nc4c2c(C)nn4-c2ccccc2)-c2ccccc2C(=O)C3=O)cc(OC)c1OC | 76.6% | 99.7% | 104% | 107% | 77.4% | 83.7% | 84.4% | 80.6% | 97.8% | 69.7%
Cc1ccc(S(=O)(=O)N(CCc2ccc(Cl)cc2)S(=O)(=O)c2ccc(C)cc2)cc1 | 90.9% | 75.2% | 93.1% | 103% | 101% | 88.1% | 77.4% | 88.3% | 94.4% | 111%
CC(=O)Oc1ccc(Nc2c3ccccc3nc3ccccc23)cc1 | 11.9% | -59.2% (active) | 19.9% | 11.2% | -26.5% (active) | -3.96% (active) | -69.7% (active) | -23.7% (active) | 16.5% | 3.96% (active)
CCN(CC)Cc1cc(Nc2c3ccccc3nc3cc(Cl)ccc23)ccc1O | -82.6% (active) | -47.5% (active) | -40.9% (active) | -65.2% (active) | -73.6% (active) | -33.1% (active) | -80.8% (active) | -37.6% (active) | -55.1% (active) | -100% (active)
COc1cnc2c(c1)C(=O)c1c-2n(CCCN2CCNCC2)c(=O)c2cc([N+](=O)[O-])ccc12 | -63.6% (active) | -59.4% (active) | -72.2% (active) | -67.2% (active) | -42.3% (active) | 22.8% | -48.2% (active) | -87.2% (active) | -85.8% (active) | 14.4%
Cc1ccc(N)cc1F | 94.6% | 101% | 101% | 84.1% | 108% | 109% | 88.8% | 99.8% | 92.9% | 168%
COc1cc2c(c(OC)c1OC)-c1ccc(N=NC(N)=S)c(=O)cc1[C@@H](NC(C)=O)CC2 | 1.29% (active) | 41.8% | 36.5% | 7.96% (active) | 3.1% (active) | 69.6% | -59.8% (active) | 15% | 9.81% (active) | -73.6% (active)
CCN(CC)CCC(=O)c1ccc(OC)c2ccccc12 | 90.8% | 115% | 90.9% | 83.4% | 99.8% | 102% | 12.6% | 100% | 98.7% | 109%
CC1=NNC(=O)C1C (stereo not given) | 100% | 93.5% | 585% | 87.4% | 114% | 102% | 85.9% | 98.6% | 103% | 110%

— PubChem BioAssay (NCI)
